High-throughput results from PubChem.
The list is not random: actives were taken first. Their share in the collection is about 3%.
Nrf2 activator = activates Nrf2 signaling; AREc32 ARE-luciferase reporter (MCF7-derived line), luminescence, 24 h; Potency, µM (highest dose often 46.1 µM), for inactives: at the highest dose activation, most hits filed as activators; 410,000 compounds, 0.31% hits; further: % of control where 0% means no effect; nearly all actives have a fitted effect of over 65% in size
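Luminescent ARE reporter assay in AREc32_Fluc cells: overnight plating at 37 deg C, 24 hr compound incubation, Steady-Glo added, 30 min RT before reading.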
Nrf2 block = inhibitors of Nrf2 signaling. A549 ARE-Fluc reporter, luciferase luminescence, 18-24 h. Potency, µM (highest dose often 46 µM), for inactives: at the highest dose activity change, negative = inhibition, usual class: inhibitors. 360,000 compounds, 2.1% hits; further: on the % scale 0 is the no-effect control and ±100 the full control effect; nearly all actives have a fitted effect of over 60% in size
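A549 ARE_Fluc cells (5000/well, 5% FBS OPTI-MEM) pre-incubated 2 h, then treated with compounds 18-24 h at 37C/5% CO2 in concentration-response. CellTiter-Fluor viability read first; BugLite luciferase luminescence after 15 min at room temperature gives Nrf2 activity.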
A549 tox = kills or reduces viability of A549 cells in Nrf2 counter-screen | A549 ARE-Fluc cells, CellTiter-Fluor viability, 18-24 h | Potency, µM (top dose mostly 46 µM), for inactives: at the highest dose activity change, negative = cytotoxicity, most hits filed as inhibitors | 390,000 compounds, 0.16% hits | AID 504648; further: on the % scale 0 is the no-effect control and ±100 the full control effect
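A549 ARE_Fluc cells in 5% FBS OPTI-MEM were exposed to compounds in concentration-response for 18-24 h at 37 deg C. Viability was read by CellTiter-Fluor fluorescence (Ex 405/Em 525) after 30 min, before the luciferase read.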
GALK inh = blocks human galactokinase activity | Potency, µM (titrated, usually from 57.5 µM), for inactives: top-dose activity change, negative = inhibition, most hits filed as inhibitors | Purified GALK, Kinase-Glo residual ATP luminescence | AID 1868 | 270,000 compounds, 0.007% hits | P51570; further: on the % scale 0 is the no-effect control and ±100 the full control effect
Target sequence (P51570 whole entry, looked up): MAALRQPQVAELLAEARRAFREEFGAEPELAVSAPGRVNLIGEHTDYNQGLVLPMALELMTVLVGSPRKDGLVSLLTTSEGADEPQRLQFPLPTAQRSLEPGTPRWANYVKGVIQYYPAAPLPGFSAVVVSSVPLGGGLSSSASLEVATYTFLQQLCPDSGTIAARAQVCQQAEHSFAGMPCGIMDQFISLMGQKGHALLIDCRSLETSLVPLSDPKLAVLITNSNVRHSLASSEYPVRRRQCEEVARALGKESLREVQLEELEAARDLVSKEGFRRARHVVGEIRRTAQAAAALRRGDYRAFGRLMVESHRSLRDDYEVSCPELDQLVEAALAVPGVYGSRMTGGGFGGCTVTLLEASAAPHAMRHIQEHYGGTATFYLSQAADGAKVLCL
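GALK at 5 nM final was combined with compound, 35 uM ATP and 100 uM galactose in HEPES pH8.0 with MgCl2 and DTT. The reaction ran one hour at room temperature before luminescent ATP detection.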
rTrxR1 inhibitor = blocks rat thioredoxin reductase 1. O89049. recombinant rTrxR1, NADPH fluorescence consumption, selenite substrate. Potency, µM (titrated, usually from 114 µM), without a hit: top-dose activity change, negative = inhibition, most hits filed as inhibitors. 390,000 compounds, 1% hits. AID 588453; further: on the % scale 0 is the no-effect control and ±100 the full control effect; nearly all actives have a fitted effect of over 65% in size
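Rat TrxR1 (90 nM in the dispensed reagent) was pre-reduced with 400 uM NADPH for 5 min at room temperature, then incubated with compound for 15 min. After 400 uM selenite was added, NADPH fluorescence (Ex 340/Em 450 nm) was followed for 8 min.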
TrxR1 substrate = substrates of rat thioredoxin reductase 1; purified TrxR1 substrate turnover, NADPH consumption readout; O89049; AID 588456; 390,000 compounds, 0.01% hits; Potency, µM (doses to about 114 µM), for the others: top-dose activity change, negative = substrate turnover; further: on the % scale 0 is the no-effect control and ±100 the full control effect; nearly all actives have a fitted effect of over 50% in size
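Rat TrxR1, dispensed at 90 nM, was prereduced with 400 uM NADPH (final) for 5 min at ~22 deg C, then incubated with compound 15 min before 400 uM selenite. A first-read NADPH fluorescence drop versus no-compound background flagged substrates.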
The depositor's hits bear a star; ? = inconclusive; nt = no result shown; [ ] = remark or other dose. The call rests on the fitted dose curve; in most records, active means well fitted curve in the direction sought with a large enough effect; inconclusive means small, poorly fitted or top-dose-only effect, or another doubt; inactive means no such curve, though single readings can be large; an effect the other way counts as inactive or inconclusive. Potency means the concentration at half of the fitted maximal effect.

SMILES	Nrf2 activator	Nrf2 block	A549 tox	GALK inh	rTrxR1 inhibitor	TrxR1 substrate
COc1cccc(C(=O)NCc2cn3ccccc3n2)c1	9%	23µM*	-1%	nt	19%	-4%
CCC(C)[C@@H](NC(=O)OC(C)(C)C)c1nnc(S(=O)(=O)Cc2cccc(C)c2)o1 (some centres undefined)	-3%	nt	-8%	-2%	1.8µM*	-15%
CC(=O)OCC(NC(=O)C(COCc1ccccc1)NC(=O)OC(C)(C)C)C1OC(n2ccc(=O)[nH]c2=O)C(OC(C)=O)C1OC(C)=O (centres undefined)	nt	0%	-2%	nt	10%	-2%
CC1(C)CC(=O)c2sc(NC(=O)c3ccccc3)nc2C1	nt	nt	nt	5%	nt	nt
CC[n+]1c(/C=C/c2ccc(OC)c(OC)c2)ccc2ccccc21	4%	?	-19%	4%	-24%	-11%
CCNC(=O)c1c(NC(=O)c2nc(S(=O)(=O)CC)ncc2Cl)sc2c1CCCC2	13%	21µM*	21µM*	nt	14µM*	-9%
COc1ccc2cc(C(=O)N3CCN(Cc4ccc5c(c4)OCO5)CC3)[nH]c2c1	3%	21µM*	-26%	-9%	6%	4%
Cc1nc(SCC(=O)Nc2ccc(C)c(Cl)c2)cc(-c2ccccc2)n1	0%	-21%	0%	nt	6%	0%
CCOC(=O)c1sc(N2C(=O)C(O)=C(C(=O)c3ccco3)C2c2ccco2)nc1C (centres undefined)	6%	-18%	-16%	-6%	32µM*	-9%
CSC(SC)=C(C#N)C(=O)c1ccccc1	16%	10%	?	nt	18µM*	4%[57.1 µM]
Cc1ccc(NC(=O)Cn2cc(C(=O)c3ccco3)c3ccccc32)cc1	4%	nt	-12%	nt	1%[57.1 µM]	8%[57.1 µM]
Cn1c(=O)c2cc(S(=O)(=O)NCCC(=O)N3CC=C(c4ccccc4)CC3)ccc2n(C)c1=O	0%	15µM*	-6%	-2%	17%	15%
COc1ccc(/C=C/c2nccc3ccccc23)cc1OC	nt	nt	nt	nt	-5%	0%
CC(=O)Nc1ccc(S(=O)(=O)Nc2nc3ccccc3nc2Nc2cccc(O)c2)cc1	0%	9%	-1%	-2%	10%	1%
CCOc1ccc(NC(=NCc2ccc3c(c2)OCO3)SC2CC(=O)N(c3ccccc3)C2=O)cc1 (centres undefined)	-1%	-14%	-9%	-3%	7%	-3%
NNC(=S)Nc1ccc(Cl)cc1	2%	8%	2%	1%	6%[57.1 µM]	9%[57.1 µM]
COCCCNC(=O)CN1C(=O)COc2ccc(S(=O)(=O)N3CCOCC3)cc21	0%	0%	?	2%	18%	1%
Cc1ccc(N(C(C)C(=O)Nc2cc(Cl)ccc2Oc2ccccc2)S(C)(=O)=O)cc1 (centres undefined)	2%	21µM*	0%	3%	-10%	-5%
CC1=CC(C)(C)N2C(=O)C3(NCCc4c3[nH]c3ccccc43)c3cc(C)cc1c32 (centres undefined)	3%	?	12µM*	-1%	11%	-3%
CCOC(=O)c1cccc(NC(=O)Cc2ccc(NC(=O)N3CCCCc4ccccc43)cc2)c1	6%	?	-24%	nt	-1%[57.1 µM]	-4%[57.1 µM]
CS(=O)(=O)c1ccc(C(=O)N2CCN(Cc3ccccc3)CC2)cc1	0%	-19%	-10%	-2%	2%[57.1 µM]	10%[57.1 µM]
Cn1cnnc1SCC(=O)c1cc2ccccc2oc1=O	19%	-3%	-7%	0%	7.1µM*	7%
CCc1cccc(C)c1Nc1c(-c2ccc(N3CCOCC3)cc2)nc2ncccn12	4%	?	-26%	nt	-15%	-10%
COC(=O)C(NC(=O)c1ccccc1)(Nc1nccs1)C(F)(F)F (centres undefined)	1%	-5%	0%	2%	5%	2%
COc1ccc(/C=C/c2sc3ccccc3[n+]2CCCCI)cc1OC	nt	nt	nt	nt	?	-17%
CCCc1c(C(=O)N/N=C/c2cccs2)nnn1-c1nonc1N	8.9µM*	15%	0%	-2%	-3%	-8%
O=C(Cn1c(=O)n(Cc2ccc(F)cc2)c(=O)c2sc3ccccc3c21)NCc1ccccc1	-1%	-1%	0%	nt	22%	9%
